Reference: PubChem BioAssay
Active and inactive are the calls of the source. Unless noted, how the calls were made is not given here.

Assays:
[1] = test system: Wnt5a (protein binding on small-molecule microarray); test: Wnt5a binders on small-molecule microarray, primary screen, biophysical, 635/667 nm fluorescence (AID 1142); conditions: 635 nm fluorescence, higher = more signal;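 further: fluorescence read at 667 nm with signal to noise per printed feature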
[2] = cell viability in Huh7 cells, primary screen, cytotoxicity control for HCV replication inhibitor project, CellTiter-Glo luminescence, basal, 48 h (AID 1143); conditions: Huh7 HCV replicon, higher = more signal, called active from +8 up or from −8 down;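 further: Huh7 hepatoma cells carrying a hepatitis C replication reporter with no stimulus; test concentration not given here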
[3] = P. aeruginosa biofilm formation inhibitors, primary screen, PAO1 strain, BacTiter-Glo luminescence, LB-PBS (AID 1144); conditions: 12 h, higher = more signal
[4] = CREB reporter modulators without forskolin, primary screen, cell-based, PC12, CRE-LacZ reporter, unstimulated (AID 1145); conditions: no forskolin, luminescence, 4.5 h, higher = more signal, called active from +8 up or from −8 down
[5] = CREB reporter modulators under forskolin, primary screen, cell-based, PC12, CRE-LacZ reporter, forskolin-stimulated (AID 1146); conditions: luminescence, 4.5 h, higher = more signal, called active from +8 up or from −8 down;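 further: PC12 cells with 6xCRE LacZ reporter stimulated by forskolin 10 µM; beta-galactosidase reporter signal reflecting CREB driven transcription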
[6] = biological target: Streptavidin (Streptomyces avidinii) (UniProt P22629); test: streptavidin binders on small-molecule microarray, primary screen, artefact control for SMM compound annotation, biophysical, 635/667 nm fluorescence (AID 1147); conditions: streptavidin binding, higher = more signal;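 further: signal reflects streptavidin binding to arrayed compounds as a control protein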
[7] = small-molecule binders of probe aInhba, primary screen, biochemical, small-molecule microarray, 635/667 nm fluorescence (AID 1148); conditions: higher = more signal;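 further: score merges 667nm spot fluorescence with signal-to-noise for antibody binding to printed compounds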
Torsin-1A (Homo sapiens) [8] = biological target: Torsin-1A (Homo sapiens) (UniProt O14656); test: torsin A binders from cell lysate, primary screen, small-molecule microarray, wild-type, 635/667 nm (AID 1149); conditions: COS7 hTOR1A-WT lysate, 635 nm fluorescence, higher = more signal
Torsin-1A (Homo sapiens) [9] = biological target: Torsin-1A (Homo sapiens) (UniProt O14656); test: small-molecule binders of mutant TOR1A in lysate, primary screen, cell lysate, small-molecule microarray, COS7 lysate, 635/667 nm fluorescence (AID 1150); conditions: COS7 hTOR1A mutant lysate, 635 nm fluorescence, higher = more signal;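 further: score pools 667 nm emission and signal to noise measuring lysate protein binding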
[10] = test system: Sonic hedgehog protein (Shh); test: small-molecule binders of Shh protein, primary screen, biochemical, small-molecule microarray, 635/667 nm fluorescence (AID 1151); conditions: small-molecule microarray binding, 635 nm fluorescence; higher = more signal;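 further: Shh protein binding to compounds spotted on small-molecule microarray slides; score combines spot fluorescence intensity with signal-to-noise across triplicate slides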

Torsin-1A (Homo sapiens), sequence (O14656 whole entry, looked up): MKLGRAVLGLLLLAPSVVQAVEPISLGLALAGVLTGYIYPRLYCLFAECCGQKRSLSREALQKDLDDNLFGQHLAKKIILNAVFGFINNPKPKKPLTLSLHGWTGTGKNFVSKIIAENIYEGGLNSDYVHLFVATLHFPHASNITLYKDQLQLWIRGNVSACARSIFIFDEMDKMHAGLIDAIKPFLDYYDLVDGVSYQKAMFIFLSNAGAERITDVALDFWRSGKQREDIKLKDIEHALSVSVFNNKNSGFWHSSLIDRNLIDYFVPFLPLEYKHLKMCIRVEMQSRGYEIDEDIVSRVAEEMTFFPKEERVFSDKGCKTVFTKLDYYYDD
Streptavidin (Streptomyces avidinii), sequence (P22629 whole entry, looked up): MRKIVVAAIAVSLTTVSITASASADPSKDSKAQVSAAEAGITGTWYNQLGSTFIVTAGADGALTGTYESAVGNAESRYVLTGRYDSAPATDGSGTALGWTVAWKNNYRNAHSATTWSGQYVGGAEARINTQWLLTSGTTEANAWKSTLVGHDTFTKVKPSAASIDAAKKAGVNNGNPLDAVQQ

| SMILES | composite z-score [1] | z-score [2] | z-score [3] | z-score [4] | z-score [5] | composite z-score [6] | composite z-score [7] | composite z-score (Torsin-1A (Homo sapiens) [8]) | composite z-score (Torsin-1A (Homo sapiens) [9]) | composite z-score [10] |
| --- | --- | --- | --- | --- | --- | --- | --- | --- | --- | --- |
| COCCOC(=O)N1C(=O)[C@@]2(c3cc(C#CC4(O)CCCCCC4)ccc31)[C@H](C(N)=O)[C@H]1C(=O)O[C@H](c3ccccc3)[C@H](c3ccccc3)N1[C@@H]2c1ccc(O)cc1 | 0.179 | -1.02 (inactive) | 0.00701 (inactive) | 2.25 (inactive) | 3.59 (inactive) | 0.184 | -0.0645 | -0.0243 | 0.0342 | 0.778 |
| CC(C)C(O)C1C=CC2C(=O)N(C)C(=O)C2N1N(c1ccccc1)c1ccccc1 (stereo not given) | -0.18 | 0.909 (inactive) | 0.633 (inactive) | 0.0535 (inactive) | -0.136 (inactive) | 0.0226 | -0.0332 | -0.141 | 0.369 | -1.28 |
| CCOC(=O)[C@H]1C/C=C/C[C@H](C(=O)OCC)C(=O)O[C@H]2[C@@H](OC)O[C@H](CO)[C@@H](OC(=O)CCc3ccccc3)[C@@H]2OC1=O | -0.581 | -1.31 (inactive) | -1.28 (inactive) | -0.475 (inactive) | -0.0955 (inactive) | -0.345 | 0.788 | -0.407 | -0.532 | -0.0617 |
| NCCCCCCNC(=O)[C@H]1C[C@H]2C(=O)N[C@@H](Cc3ccccc3)C(=O)N2[C@H]1c1ccc(O)cc1 | 0.21 | 0.277 (inactive) | -0.652 (inactive) | -1.48 (inactive) | -1.24 (inactive) | 1.38 | 0.103 | 2.14 | 0.394 | 1.07 |
| COc1ccc(NC(=O)O[C@H]2[C@H](OC(=O)Nc3ccc4c(c3)OCO4)[C@@H](OC(=O)Nc3ccc4c(c3)OCO4)[C@@H](OC)O[C@@H]2CO)cc1 | 0.201 | -3.73 (inactive) | -0.488 (inactive) | 1.85 (inactive) | -0.559 (inactive) | 1.38 | 0.277 | 0.812 | 1.27 | 1.27 |
| O=c1cccc(-c2ccc(C(F)(F)F)cc2)o1 | -0.281 | 0.421 (inactive) | 0.634 (inactive) | -0.275 (inactive) | -0.145 (inactive) | -0.43 | -0.0963 | -0.848 | -0.476 | -0.559 |
| NC(N)=NCc1cn(CCc2c[nH]c3ccccc23)nn1 | 0.131 | -0.343 (inactive) | 0.845 (inactive) | -0.0989 (inactive) | 0.0771 (inactive) | 0.294 | 0.0275 | 0.607 | 0.734 | 1.54 |
| O=C1O[C@@H](c2ccccc2)[C@@H](c2ccccc2)N2[C@@H](c3ccc(O)cc3)[C@]3(C(=O)Nc4ccc(C#CCCO)cc43)[C@@H](C(=O)NC[C@H](O)c3ccccc3)[C@H]12 | -0.738 | 0.058 (inactive) | 0.142 (inactive) | -1.15 (inactive) | -0.869 (inactive) | -0.791 | -0.128 | -0.664 | 0.229 | 0.304 |
| CO[C@H]1O[C@H](CO)[C@@H](OC(=O)Nc2ccccc2-c2ccccc2)[C@H](OC(=O)Nc2ccc3c(c2)OCO3)[C@@H]1OC(=O)Nc1ccc2c(c1)OCO2 | 0.25 | -2.72 (inactive) | 0.233 (inactive) | 0.792 (inactive) | -1.52 (inactive) | 0.282 | 0.361 | 0.388 | 1.41 | 0.91 |
| C=CC[C@@]1(C(=O)O)N=C(c2ccc(OCCCO)cc2)O[C@@H]1c1ccccc1 | 1.45 | 0.0076 (inactive) | -0.385 (inactive) | -0.491 (inactive) | -1.2 (inactive) | -1.72 | -0.231 | 4.37 | 4.32 | -0.198 |
| C=CC1c2cc(O)c(OC)cc2CCN1Cc1sc2ccccc2c1Cl (stereo not given) | 0.252 | -3.81 (inactive) | 1.39 (inactive) | -0.114 (inactive) | 1.7 (inactive) | 1.57 | -0.295 | -0.425 | 0.257 | -0.0808 |
| CC(C)CCC[C@@H](C)[C@H]1CC[C@@]2(C)C3=C(CC[C@]12C)[C@@]1(C)CC[C@H](OC(=O)c2ccc(Br)cc2)C(C)(C)C1CC3 (stereo not given in full) | 0.119 | -1.17 (inactive) | -0.784 (inactive) | 0.21 (inactive) | 0.168 (inactive) | 0.0916 | 0.054 | 0.276 | 0.409 | 0.384 |
| CC(C)N1C(=O)[C@@]2(c3ccc([N+](=O)[O-])cc3)CC(=O)N(C3CCCCC3)[C@@H]2c2ccc(CO)cc21 | -0.0311 | -0.311 (inactive) | -1.16 (inactive) | -0.464 (inactive) | -0.144 (inactive) | -0.196 | -0.045 | -0.36 | -0.123 | 1.02 |
| CN(C)CCCNC(=O)[C@@H]1c2ccccc2C(=O)N(CC23CC4CC(CC(C4)C2)C3)[C@H]1c1ccc(CO)cc1 | 0.528 | -4.72 (inactive) | -0.465 (inactive) | -0.322 (inactive) | -0.0221 (inactive) | 1.12 | 0.016 | 0.954 | 0.808 | 1.5 |
| COc1ccc([Si](C)(C)[C@@H]2[C@@H](CC(=O)N3CCC[C@H]3CO)O[C@]3(C(=O)N(Cc4ccc(N5C(=O)c6cccc7cccc5c67)cc4)c4ccccc43)[C@H]2C)cc1 | 0.761 | -4.78 (inactive) | -0.489 (inactive) | 0.995 (inactive) | -0.0202 (inactive) | 0.0541 | 0.0184 | 0.344 | 0.72 | 2.06 |
| COc1ccc(NN2C(C(O)c3ccccn3)C=CC3C(=O)N(C4CCCCC4)C(=O)C32)cc1 (stereo not given) | 0.483 | -0.924 (inactive) | -1.43 (inactive) | -0.471 (inactive) | -0.119 (inactive) | 1.37 | 0.0183 | 0.0607 | 0.542 | -0.0244 |
| C=C(C(=O)CC[C@H](OC(C)=O)c1cccc(OCCO)c1)C(C)C | -0.161 | -3.05 (inactive) | -0.0576 (inactive) | 0.798 (inactive) | 1.04 (inactive) | -0.608 | -0.0719 | -0.34 | -0.241 | 0.144 |
| COc1ccc([Si](C)(C)[C@H]2[C@H](CC(=O)N3Cc4ccccc4C[C@H]3CO)O[C@@]3(C(=O)N(Cc4cccc(N5CCCCC5=O)c4)c4ccccc43)[C@@H]2C)cc1 | 0.329 | -3.48 (inactive) | -0.185 (inactive) | 2.21 (inactive) | 0.114 (inactive) | -0.0717 | 0.0422 | 0.849 | 0.431 | 2.15 |
| O=C1C[C@]2(c3ccc([N+](=O)[O-])cc3)C(=O)N(Cc3ccccc3)c3cc(CO)ccc3[C@H]2N1CC12CC3CC(CC(C3)C1)C2 | -0.186 | 0.349 (inactive) | 0.435 (inactive) | -0.491 (inactive) | 0.245 (inactive) | -1.04 | -0.325 | -0.659 | 0.263 | -0.419 |
| C=C(/C=C/CNS(=O)(=O)c1ccc(C)cc1)[C@H](O)[C@H]1CCCN1S(=O)(=O)c1ccccc1[N+](=O)[O-] | 0.118 | -1.58 (inactive) | 1.01 (inactive) | 6.84 (inactive) | -1.17 (inactive) | 0.337 | -0.0791 | 0.361 | 0.388 | 0.758 |
| Cc1c(NC(=O)/C(C#N)=C/C=C/c2ccc(N(C)C)cc2)c(=O)n(-c2ccccc2)n1C | 0.48 | -0.853 (inactive) | 2.09 (inactive) | 0.595 (inactive) | -1.4 (inactive) | 0.96 | 0.264 | 0.314 | 0.288 | 0.259 |
| CC1CC/C=C\[C@H]2OC34C=CCN(CCN5CCOCC5)C(=O)[C@H]3N(CCO)C(=O)[C@@H]4C2C(=O)O1 (stereo not given in full) | -0.249 | -0.894 (inactive) | 0.463 (inactive) | -0.216 (inactive) | -0.626 (inactive) | -0.638 | -0.178 | 0.161 | 0.213 | -0.636 |
| C=CC[C@]12N=C(c3ccc(OCCCO)cc3)O[C@H]1c1ccccc1N(C)C2=O | 0.305 | -4.59 (inactive) | -1.2 (inactive) | 0.549 (inactive) | -1.18 (inactive) | -0.283 | 0.435 | -0.0323 | 0.468 | 1.28 |
| CC(C)C(O)C1C=CC2C(=O)N(C)C(=O)C2N1Nc1ccccc1 (stereo not given) | 0.361 | 1.03 (inactive) | -1.04 (inactive) | 0.0535 (inactive) | -0.0784 (inactive) | 0.53 | 0.85 | 0.378 | 0.597 | -0.361 |
| C=CCOC(=O)[C@H]1[C@@H]2C(=O)O[C@@H](c3ccccc3)[C@@H](c3ccccc3)N2[C@@H](c2ccc(OCCOC(=O)[C@H]3C[C@H]4C(=O)N[C@@H](Cc5ccccc5)C(=O)N4[C@H]3c3ccc(O)cc3)cc2)[C@]12C(=O)Nc1ccc(I)cc12 | 0.72 | -0.918 (inactive) | -0.707 (inactive) | 1.09 (inactive) | 0.204 (inactive) | 0.133 | -0.0567 | 0.586 | 0.691 | 2.32 |
| COCCOC(=O)N1C(=O)[C@@]2(c3cc(C#CC4=CCCCC4)ccc31)[C@H](C(=O)N1CCN(c3ncccn3)CC1)[C@H]1C(=O)O[C@H](c3ccccc3)[C@H](c3ccccc3)N1[C@@H]2c1ccc(O)cc1 | 0.282 | -1.17 (inactive) | -0.13 (inactive) | 0.761 (inactive) | -0.0066 (inactive) | 0.45 | -0.0736 | 0.714 | 0.296 | 1.5 |
| CC=CC(O)C1C=CC2C(=O)N(C)C(=O)C2N1N1CCCCC1 (stereo not given) | 0.251 | 0.173 (inactive) | -0.0466 (inactive) | 1.79 (inactive) | 0.319 (inactive) | 0.988 | -0.15 | 0.74 | 0.71 | 0.441 |
| C=C(COC)/C(=C/C[C@@H](OC(=O)c1ccncc1)c1ccc(OCCO)cc1)c1cnc2ccccc2c1 | 0.884 | -3.25 (inactive) | -1.28 (inactive) | 7.95 (inactive) | 0.34 (inactive) | 2.13 | 0.0419 | 0.77 | 0.327 | 2.09 |
| CON(C)C(=O)C=C1C[C@@H](c2cccc(Cl)c2)O[C@@H](c2cccc(Cl)c2)O1 | -0.124 | -3.94 (inactive) | 0.875 (inactive) | 0.481 (inactive) | -1.07 (inactive) | 2.55 | -0.183 | 0.643 | 0.124 | 0.774 |
